Assay [1] in a line: inhibitors of TNFa-induced NFkB p65 translocation, primary screen, imaging, HUVEC, MLSMR starter and 10KST1 sets (AID 438;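 active = inhibition above 20% together with a positive visual image hit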;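 note: compound added about 3h40 before a 20 min TNFalpha stimulation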;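 for inhibition: signal is the nuclear over cytoplasmic p65 intensity ratio per well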). The settings on record: HUVEC TNFa-induced p65 nuclear translocation; cell count: measured here: nuclei count (cytotoxicity indicator), at 2.08 µM; inhibition: at 2 µM, stronger effect = higher value, 0% TNFa-plus-vehicle, 100% no-TNFa wells.
Assay [2] is described as follows: reduction of polyQ htt aggregates in cells – imaging, exon1htt(103Q)mCFP cells, high-content imaging, primary screen (AID 483;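 active = visual image review flags a hit and inhibition of aggregation exceeds 20%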;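 note: compound exposure lasted 3 days before fixation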;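 for nuclei count: percent of the per-plate median nuclei count of sample wells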). The settings on record: exon1htt(103Q)mCFP cell line, aggregate imaging, at 2 µM; inhibition of aggregation: stronger effect = higher value; nuclei count: measured here: cell count, toxicity.
A short description of assay [3]: endothelial E-selectin expression blockers – imaging, HUVEC, immunofluorescence, MLSMR starter and 10KST1 sets, primary screen (AID 487;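 active = visually confirmed hit in the image check and inhibition above 20%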;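 for inhibition: signal is fraction of cell area covered by stained E-selectin grains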;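 for nuclei count: 100% = median nuclei count of all wells on the same plate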). The settings on record: HUVEC TNFalpha-induced E-selectin immunofluorescence imaging, at 2 µM; inhibition: stronger effect = higher value; nuclei count: measured here: cell number, toxicity.
Assay [4] in a line: Primary imaging screen for DUSP6 inhibitors that restore phospho-Erk in transfected HeLa cells, chemical complementation (AID 609;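 active = compounds giving at least 50% inhibition in the cell-based MKP-3 phosphatase rescue imaging test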;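 for inhibition: phospho-Erk level distribution per well compared with pooled transfected vehicle control wells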). The note with it: HeLa MKP-3 transfected, phospho-Erk imaging KS statistic, at 10 µM, cells stimulated with TPA for 15 min.
Assay [5] concerns the target Dual specificity protein phosphatase 6 (Homo sapiens) (UniProt Q16828). The description is as above. The settings on record: HeLa MKP-3 transfected, phospho-Erk imaging KS statistic; at 10 µM; stronger effect = higher value; cells stimulated with TPA for 15 min.
Assay [6] has as its target Voltage-gated potassium channel subunit beta-2 (Rattus norvegicus) (UniProt P62483). The experiment in a line: inhibitors of rat Kvbeta2 reductase activity – biochemical, NADPH fluorescence, primary screen (AID 622;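 active = fluorescence slope higher than the sample average by over 3 SD, cut at about -0.22 in these data, passing the limit was not always enough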;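 note: slope of raw intensity against log time taken from 70 to 1610 s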). The note with it: recombinant KvBeta, 4-cyanobenzaldehyde reduction, at 10 µM, stronger effect = higher value.
The target is the same in assay [7]. The experiment in a line: enhancers of rat Kvbeta2 NADPH turnover – biochemical, NADPH fluorescence, primary screen (AID 623;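 active = NADPH fluorescence slope more negative than the mean of all samples by about 3 SD, 99.7% confidence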;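 note: fluorescence intensity change per second fitted from 20 to 320 s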). The settings on record: Recombinant KvBeta, NADPH fluorescence decrease slope, 10 min; at 10 µM; stronger effect = lower value.
Assay [8] deals with Alpha-2C adrenergic receptor (Homo sapiens) (UniProt P18825). Put plainly: compounds altering alpha2C-coupled GIRK flux – cell-based, HEK293 alpha2C/GIRK1/2, thallium flux, primary screen (AID 624;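 active = fluorescence slope after compound addition differing from the mean of all screened samples at 99.7% confidence, in either direction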;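 note: slope of fluorescence ratio to pre-addition baseline per second over 15 to 24 s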). The note with it: thallium flux BTC fluorescence, at 10 µM, actives lie on both sides.
Sequence of Alpha-2C adrenergic receptor (Homo sapiens) (P18825 whole entry, looked up): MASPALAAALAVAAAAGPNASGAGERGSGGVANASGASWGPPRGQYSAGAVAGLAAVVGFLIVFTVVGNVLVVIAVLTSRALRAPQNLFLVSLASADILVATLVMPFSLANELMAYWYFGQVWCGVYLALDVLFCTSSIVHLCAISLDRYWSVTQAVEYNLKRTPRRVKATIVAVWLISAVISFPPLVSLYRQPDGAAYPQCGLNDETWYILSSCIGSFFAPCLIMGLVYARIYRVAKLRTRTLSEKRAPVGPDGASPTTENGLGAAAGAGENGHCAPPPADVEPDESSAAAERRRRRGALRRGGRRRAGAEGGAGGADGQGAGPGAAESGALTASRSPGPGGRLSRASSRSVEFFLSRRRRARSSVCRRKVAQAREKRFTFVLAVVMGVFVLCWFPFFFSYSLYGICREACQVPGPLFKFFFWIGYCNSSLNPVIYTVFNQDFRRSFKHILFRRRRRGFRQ
Assay [9] in a line: inhibitors of larval lipid processing in zebrafish, primary screen, whole organism, PED6 fluorescence, gall bladder and intestine (AID 686;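 active = a full or partial loss of lipid-probe fluorescence in the fish gall bladder, intestine or both, judged by eye; inactive = no fluorescence loss, or compound toxic to the fish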;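 note: larvae 5 to 7 days old with five fish per well; signal comes from phospholipase A2 cleavage of quenched PED6 carried via bile; overnight exposure to compound and PED6 before scoring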). The settings on record: Zebrafish larvae PED6 lipid processing, fluorescence scoring; screened at 20 µM (by protocol).
Assay [10] in a line: loss of swimming-algae plug formation – whole organism, Chlamydomonas reinhardtii, WT vs cilia-less mutant, absorbance, 96-well, primary screen (AID 463189).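 Note: 0% = wild type cc124 cells in DMSO and 100% = ciliumless bld1 mutant cells.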 The note with it: Chlamydomonas reinhardtii gravitaxis, OD600 absorbance, 2 days; at 10 µM; stronger effect = higher value.
Assay [11] is described as follows: blockers of RIG-like receptor reporter activation – cell-based, Sendai virus stimulus, luciferase, 10K MLSCN set, TLR/RLR signaling modifier project, primary screen (AID 602276;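 active = inhibition at or above 50% at 10 µM; inactive = inhibition below 50%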;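 note: firefly luciferase from ISG56 promoter only with Renilla not read in this screen; 0% = Sendai virus plus DMSO and 100% = medium plus DMSO without virus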). The settings on record: HEK293 RL24 IRF3 luciferase reporter, at 10 µM, stronger effect = higher value. (In general: In a reporter assay the amount or activity of a reporter protein is the signal.)

A short description of assay [12]: TLR3 IRF3 reporter activation blockers – cell-based, poly I:C stimulus, luciferase, 10K MLSCN set, primary screen (AID 602277;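 active = inhibition of the reporter signal at or above 50%; inactive = inhibition below 50%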). The settings on record: HEK293-TLR3 RL24 IRF3 luciferase reporter, at 10 µM, stronger effect = higher value.
[13] abbreviates: measured here: cell density z-score.
Setting [14] is: measured here: nuclear c-Myc green intensity z-score.
Setting [15] is: measured here: nuclear pErk red intensity z-score, stronger effect = higher value.

Molecules are shown by their SMILES. Several values for one entry are separate records, joined by “and”; a condition that tells them apart may be missing. Identical values can stand only once. Activity calls are given as the source filed them.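 Rule for the calls, unless noted: active = inhibition at or above 50% relative to wild type and mutant plate controls; inactive = inhibition below 50%.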

Sequence of Dual specificity protein phosphatase 6 (Homo sapiens) (Q16828 whole entry, looked up): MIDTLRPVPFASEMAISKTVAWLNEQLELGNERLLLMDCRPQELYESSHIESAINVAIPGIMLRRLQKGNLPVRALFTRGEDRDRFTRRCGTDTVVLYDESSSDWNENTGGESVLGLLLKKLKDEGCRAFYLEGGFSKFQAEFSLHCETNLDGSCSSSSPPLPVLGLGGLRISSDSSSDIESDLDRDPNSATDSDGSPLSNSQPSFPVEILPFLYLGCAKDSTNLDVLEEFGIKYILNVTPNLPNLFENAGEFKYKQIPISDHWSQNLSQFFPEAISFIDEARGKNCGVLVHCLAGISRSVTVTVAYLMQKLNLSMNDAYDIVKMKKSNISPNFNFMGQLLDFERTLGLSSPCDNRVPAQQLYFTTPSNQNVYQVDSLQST
Sequence of Voltage-gated potassium channel subunit beta-2 (Rattus norvegicus) (P62483 whole entry, looked up): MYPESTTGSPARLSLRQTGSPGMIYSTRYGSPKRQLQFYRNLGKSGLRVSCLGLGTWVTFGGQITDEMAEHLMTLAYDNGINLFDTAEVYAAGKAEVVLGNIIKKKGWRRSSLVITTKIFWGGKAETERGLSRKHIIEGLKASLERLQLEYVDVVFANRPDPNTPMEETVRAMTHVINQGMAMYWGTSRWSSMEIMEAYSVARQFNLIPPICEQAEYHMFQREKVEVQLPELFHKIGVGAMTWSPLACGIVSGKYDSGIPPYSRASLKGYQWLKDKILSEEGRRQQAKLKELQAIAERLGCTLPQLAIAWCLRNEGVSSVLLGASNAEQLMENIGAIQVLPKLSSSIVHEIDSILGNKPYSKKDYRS

In the case of `COc1ccc(NC(=O)CSC2=C(C#N)C(c3ccco3)C3=C(CCCC3=O)N2)c(OC)c1` (stereo not given), in assay [1], the cell count amounted to 429. In addition, the inhibition in assay [1] was 1.6% (inactive); in assay [3] it was -47.9% (inactive); in assay [5], 13.4% (inactive); in [10], 26.6% (inactive); in assay [11], 17.5% (inactive); in assay [12] it was 18.8% (inactive). The inhibition of aggregation in [2] is -5.2% (inactive). Also, the nuclei count in assay [2] came to 95.8%; in [3], 104%. Also, the z-score is -1.49 in assay [4] (setting [13]), 0.542 in assay [4] (setting [14]) and 0.619 in assay [4] (setting [15]). Moreover, the fluorescence slope in assay [6] was -0.456 (inactive). Moreover, the NADPH fluorescence slope in assay [7] was -9.4e-06 (inactive). Further, the slope in [8] was 0.00706 (inactive). For the same compound, the result in [9] was inactive.
As for `CCCCNc1cc(C(=O)O)cc(S(N)(=O)=O)c1Oc1ccccc1`, the cell count in assay [1] stood at 603. Also, the inhibition in assay [1] is -16.6% (inactive); in assay [3] it was -136% (inactive); in assay [5] it was 15.3% (inactive); in [10], 7.78% (inactive) and -7.14% (inactive); in assay [11], 13.2% (inactive); in [12] it was 38.2% (inactive). Further, the inhibition of aggregation in assay [2] is -13.4% (inactive). Besides, the nuclei count was 110% in assay [2] and 140% in assay [3]. The results for the z-score in assay [4] (setting [13]), in [4] (setting [14]) and in assay [4] (setting [15]) were 0.424, 0.482 and -0.678, respectively. The fluorescence slope in assay [6] was -0.47 (inactive). Besides, in [7], the NADPH fluorescence slope is -6.3e-05 (inactive). Moreover, the slope in assay [8] is 0.00446 (inactive). Also, the outcome in [9] was inactive.
`CN1CC=C2C(C#N)=C(N)C(C#N)(C#N)[C@H](c3cccc(Cl)c3)C2C1` (stereo not given in full): the cell count in assay [1] was found to be 642. Moreover, the inhibition in [1] is -6% (inactive); in assay [3], -18.6% (inactive); in assay [5] it was 71% (inactive); in assay [10], 5.27% (inactive); in assay [11], 13.6% (inactive); in [12], 24.1% (inactive). The inhibition of aggregation in assay [2] is -38.1% (inactive). Moreover, the nuclei count is 98.3% in [2] and 125% in assay [3]. The figures for the z-score in assay [4] (setting [13]), in assay [4] (setting [14]) and in [4] (setting [15]) were 0.015, 5.62 and 0.205, respectively. The fluorescence slope in [6] is -0.368 (inactive). The NADPH fluorescence slope in [7] is -4.7e-05 (inactive). For the same compound, the slope in assay [8] was 0.00551 (inactive). Moreover, in assay [9], the outcome was inactive.
For the compound `CN(C)c1nc(N(C)C)nc(N(C)C)n1`, the cell count in assay [1] worked out at 680. Besides, the inhibition in assay [1] is -4.1% (inactive); in [3] it was -118% (inactive); in assay [5] it was 11.3% (inactive); in assay [10], 4.91% (inactive) and -7.01% (inactive); in [11], 14.2% (inactive); in assay [12] it was 32.5% (inactive). Further, the inhibition of aggregation in assay [2] is 1.6% (inactive). Further, the nuclei count in assay [2] is 109%; in [3], 129%. In addition, the z-score was 1.31 in [4] (setting [13]), -0.357 in assay [4] (setting [14]) and -1.49 in assay [4] (setting [15]). The fluorescence slope in assay [6] is -0.459 (inactive). In addition, the NADPH fluorescence slope in assay [7] was 2.8e-05 (inactive). Moreover, the slope in [8] was 0.0048 (inactive). Besides, the outcome in assay [9] was inactive.
Regarding `CC(=O)Oc1cc(C(C)C)c(OCCN(C)C)cc1C`, the cell count in assay [1] turned out to be 467. Moreover, the inhibition in assay [1] was -9.4% (inactive); in assay [3], -10.4% (inactive); in assay [5], 13.3% (inactive); in [10], 6.3% (inactive) and 24.6% (inactive); in assay [11], 15% (inactive); in assay [12], 49.2% (inactive). Besides, in assay [2], the inhibition of aggregation is 22.4% (inactive). Moreover, the nuclei count in assay [2] amounted to 95.3%; in [3] it was 108%. The z-score in assay [4] (setting [13]) is -0.0151; in assay [4] (setting [14]) it was 0.045; in [4] (setting [15]) it was -0.157. The fluorescence slope in [6] is -0.475 (inactive). Also, the NADPH fluorescence slope in assay [7] was -5.3e-05 (inactive). Besides, the slope in [8] was 0.0046 (inactive). In addition, the compound was classed as inactive in [9].
Take `O=C(O)c1ccccc1S`: in [1], the cell count was determined as 650. In addition, the inhibition in assay [1] is -5% (inactive); in [3] it was -76.8% (inactive); in assay [5] it was 21.2% (inactive); in assay [10] it was -11% (inactive); in [11], 6.85% (inactive); in assay [12], 19% (inactive). The inhibition of aggregation in assay [2] is 6.8% (inactive). Moreover, the nuclei count in assay [2] came to 96.1%; in assay [3], 126%. Besides, the z-score in assay [4] (setting [13]) was 1.28; in assay [4] (setting [14]), 1.34; in assay [4] (setting [15]), -0.494. For the same compound, in assay [6], the fluorescence slope is -0.435 (inactive). Further, in assay [7], the NADPH fluorescence slope is -8.2e-05 (inactive). Also, the slope in assay [8] is 0.00404 (inactive). Moreover, the compound was called inactive in assay [9].
For `C[C@]12CC[C@@H]3c4ccc(OS(=O)(=O)O)cc4CC[C@H]3[C@@H]1CCC2=O`, in assay [1], the cell count turned out to be 725. Further, the inhibition was -2.6% (inactive) in assay [1]; -120% (inactive) in assay [3]; 1.48% (inactive) in assay [5]; 2.37% (inactive) in assay [10]; 11.2% (inactive) in [11]; 25.7% (inactive) in assay [12]. The inhibition of aggregation in assay [2] is 1.7% (inactive). The nuclei count in assay [2] is 98.9%; in assay [3], 121%. The z-score in [4] (setting [13]) is 1.77; in assay [4] (setting [14]), -0.742; in assay [4] (setting [15]), -1.13. The fluorescence slope in assay [6] was -0.507 (inactive). The NADPH fluorescence slope in [7] was -4.6e-05 (inactive). The slope in assay [8] was 0.00404 (inactive). Moreover, the compound was classed as inactive in assay [9].
In the case of `CC(=O)OCC(=O)[C@@]1(OC(C)=O)[C@@H](C)C[C@H]2[C@@H]3C[C@H](F)C4=CC(=O)C=C[C@]4(C)[C@@]3(F)[C@@H](O)C[C@@]21C`, in [1], the cell count came to 659. The inhibition in assay [1] is -5.5% (inactive); in assay [3], -71.2% (inactive); in assay [5], 29.1% (inactive); in assay [10] it was 3.31% (inactive); in assay [11] it was 4.93% (inactive); in assay [12], 44.4% (inactive). The inhibition of aggregation in [2] is -7.2% (inactive). The nuclei count in assay [2] was determined as 68.3%; in assay [3], 116%. For the same compound, the z-score is 1.64 in assay [4] (setting [13]), -1.42 in assay [4] (setting [14]) and -1.55 in [4] (setting [15]). Also, in assay [6], the fluorescence slope is -0.482 (inactive). Besides, in assay [7], the NADPH fluorescence slope is -7.3e-05 (inactive). For the same compound, the slope in [8] is 0.00497 (inactive). Moreover, the compound was classed as inactive in [9].
Take `CCN(CC)CCOC(=O)C(c1ccccc1)c1ccccc1`: the cell count in [1] was determined as 533. Besides, the inhibition was -8.8% (inactive) in assay [1]; -7.9% (inactive) in assay [3]; 7.39% (inactive) in assay [5]; -5.27% (inactive) in assay [10]; 9.86% (inactive) in assay [11]; 40.1% (inactive) in [12]. In addition, in assay [2], the inhibition of aggregation is 19.8% (inactive). In addition, the nuclei count in [2] was 104%; in assay [3] it was 122%. The z-score is -0.21 in [4] (setting [13]), -0.778 in assay [4] (setting [14]) and -0.535 in assay [4] (setting [15]). Further, in assay [6], the fluorescence slope was -0.478 (inactive). In addition, the NADPH fluorescence slope in assay [7] was -3.2e-05 (inactive). The slope in assay [8] was 0.00418 (inactive). Moreover, the call in assay [9] was inactive.
For the compound `CCN(CC)S(=O)(=O)c1cccc2c(N(C)C)cccc12`, in assay [1], the cell count was 503. Further, the inhibition was -2.1% (inactive) in assay [1]; -84.9% (inactive) in [3]; 0.671% (inactive) in [5]; 25.1% (inactive) in assay [10]; -4.35% (inactive) in assay [11]; -4.09% (inactive) in assay [12]. Moreover, in [2], the inhibition of aggregation was 14.8% (inactive). Moreover, the nuclei count amounted to 95.3% in assay [2] and 128% in [3]. The z-score in [4] (setting [13]) is 0.324; in [4] (setting [14]), -0.162; in assay [4] (setting [15]) it was 1.65. Moreover, the fluorescence slope in assay [6] is -0.177 (active). The NADPH fluorescence slope in assay [7] is -1.3e-05 (inactive). For the same compound, the slope in assay [8] was 0.00311 (inactive). In addition, the compound was called inactive in assay [9].

The inhibition is the change of the read-out against control, counted positive when it falls.

For the origin of these results see PubChem BioAssay.
